Among the data in article PMC7862700, “An all-to-all approach to the identification of sequence-specific readers for epigenetic DNA modifications on cytosine” are binding signal values, retold here.

What all share (experiment): DAPPL (digital affinity profiling via proximity ligation, sequencing); 10 mM Tris-HCl pH 7.5, 50 mM NaCl, 1 mM DTT, 4% glycerol, room temperature, 30 min; GST-TFs on glutathione beads, 16-mer random dsDNA library, 0.1% formaldehyde crosslink after washing; high values mean tight binding
Holding throughout (settings): protein: recombinant; tags: N-terminal GST; dsDNA, one strand shown

In one test the target is T1, ELK1 (Homo sapiens, UniProt P19419 1-428).
T1 sequence: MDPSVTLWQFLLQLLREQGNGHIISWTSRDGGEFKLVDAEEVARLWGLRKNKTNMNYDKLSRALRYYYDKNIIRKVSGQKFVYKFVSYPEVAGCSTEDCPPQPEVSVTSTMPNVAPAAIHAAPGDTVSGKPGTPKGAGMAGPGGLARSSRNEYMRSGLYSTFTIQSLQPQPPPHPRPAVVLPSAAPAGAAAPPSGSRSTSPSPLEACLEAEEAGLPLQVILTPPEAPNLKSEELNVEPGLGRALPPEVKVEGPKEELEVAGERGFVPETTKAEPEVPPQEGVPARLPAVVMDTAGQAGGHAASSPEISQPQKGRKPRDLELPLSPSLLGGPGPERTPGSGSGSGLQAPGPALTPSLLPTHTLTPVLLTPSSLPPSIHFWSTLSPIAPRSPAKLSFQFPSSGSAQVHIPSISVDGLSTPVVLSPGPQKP
The method, boiled down: (§1)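 GST fusions of human transcription factors were expressed in yeast and captured with glutathione beads. Once given DNA barcodes and pooled alongside a tag-only sample, they were incubated for 30 min at room temperature with 200 nmole of a random double-stranded 16-mer DNA library in Tris/NaCl/DTT/glycerol buffer, then washed, crosslinked (0.1% formaldehyde), proximity-ligated, PCR-amplified and sequenced on an Illumina NextSeq500. The binding signal of each hexamer is its read frequency for a factor divided by its frequency for the tag-only sample.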

Another test deals with T2, GABPA (Homo sapiens, UniProt Q06546 1-454).
T2 sequence: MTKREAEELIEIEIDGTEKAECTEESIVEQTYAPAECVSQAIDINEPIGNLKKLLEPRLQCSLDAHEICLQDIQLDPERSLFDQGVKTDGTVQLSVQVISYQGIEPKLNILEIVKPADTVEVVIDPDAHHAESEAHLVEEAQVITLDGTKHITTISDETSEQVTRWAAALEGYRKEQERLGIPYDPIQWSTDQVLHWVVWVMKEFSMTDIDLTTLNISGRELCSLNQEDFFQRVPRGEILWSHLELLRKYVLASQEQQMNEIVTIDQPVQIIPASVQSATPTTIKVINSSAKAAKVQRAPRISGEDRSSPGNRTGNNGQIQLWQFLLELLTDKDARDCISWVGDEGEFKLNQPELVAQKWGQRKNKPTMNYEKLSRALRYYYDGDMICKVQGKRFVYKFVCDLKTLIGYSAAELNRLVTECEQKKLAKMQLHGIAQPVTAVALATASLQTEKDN
The essentials: as §1

The target of the next test is ELF1 (Homo sapiens, UniProt P32519 1-619). The essentials: as §1
A further test addresses SPI1 (Homo sapiens, UniProt P17947 1-270). The essentials:
as §1

Another test addresses SPIB (Homo sapiens, UniProt Q01892 1-262). The method, boiled down:
as §1

The target of the next test is T3, FEV (Homo sapiens, UniProt Q99581 1-238).
T3 sequence: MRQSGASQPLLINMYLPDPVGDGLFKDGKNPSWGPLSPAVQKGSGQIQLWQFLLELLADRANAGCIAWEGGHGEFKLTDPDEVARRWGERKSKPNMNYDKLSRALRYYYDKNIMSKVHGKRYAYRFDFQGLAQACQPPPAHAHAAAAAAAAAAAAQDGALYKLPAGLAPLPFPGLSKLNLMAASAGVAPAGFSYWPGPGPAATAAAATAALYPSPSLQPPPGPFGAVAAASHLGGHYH
The method, boiled down:
as §1

For the next test, the target named is ETV5 (Homo sapiens, UniProt P41161 1-510). The method, boiled down: as §1
The next test has as its target ELF4 (Homo sapiens, UniProt Q99607 1-663). The method, boiled down:
as §1

Another test has as its target T4, ELK4 (Homo sapiens, UniProt P28324-2 1-405).
T4 sequence: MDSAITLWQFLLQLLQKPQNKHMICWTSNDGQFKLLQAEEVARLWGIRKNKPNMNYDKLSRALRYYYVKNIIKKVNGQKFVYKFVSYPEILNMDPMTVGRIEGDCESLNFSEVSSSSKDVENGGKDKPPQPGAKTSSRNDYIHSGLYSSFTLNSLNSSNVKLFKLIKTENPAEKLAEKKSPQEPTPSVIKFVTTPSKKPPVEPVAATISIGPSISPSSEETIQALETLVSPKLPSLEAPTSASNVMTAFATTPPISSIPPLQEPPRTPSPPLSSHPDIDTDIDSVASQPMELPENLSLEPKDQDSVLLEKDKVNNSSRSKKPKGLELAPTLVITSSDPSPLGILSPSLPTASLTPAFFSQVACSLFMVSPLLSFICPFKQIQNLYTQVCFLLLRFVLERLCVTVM
The essentials: as §1

The target in the next test is T5, ETV2 (Homo sapiens, UniProt O00321 1-342).
T5 sequence: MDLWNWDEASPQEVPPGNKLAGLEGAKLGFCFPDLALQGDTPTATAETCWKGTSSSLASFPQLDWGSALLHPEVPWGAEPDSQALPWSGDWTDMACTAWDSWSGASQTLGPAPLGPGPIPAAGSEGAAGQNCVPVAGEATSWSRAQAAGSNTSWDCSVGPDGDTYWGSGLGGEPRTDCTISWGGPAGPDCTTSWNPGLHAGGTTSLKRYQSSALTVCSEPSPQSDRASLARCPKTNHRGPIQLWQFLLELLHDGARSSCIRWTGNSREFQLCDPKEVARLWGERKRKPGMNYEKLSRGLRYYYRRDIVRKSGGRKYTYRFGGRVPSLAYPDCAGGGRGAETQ
The method, boiled down:
as §1

Another test concerns the target ETV1 (Homo sapiens, UniProt P50549 1-477). The method, boiled down:
as §1

The target of a further test is T6, ERF (Homo sapiens, UniProt P50548 1-548).
T6 sequence: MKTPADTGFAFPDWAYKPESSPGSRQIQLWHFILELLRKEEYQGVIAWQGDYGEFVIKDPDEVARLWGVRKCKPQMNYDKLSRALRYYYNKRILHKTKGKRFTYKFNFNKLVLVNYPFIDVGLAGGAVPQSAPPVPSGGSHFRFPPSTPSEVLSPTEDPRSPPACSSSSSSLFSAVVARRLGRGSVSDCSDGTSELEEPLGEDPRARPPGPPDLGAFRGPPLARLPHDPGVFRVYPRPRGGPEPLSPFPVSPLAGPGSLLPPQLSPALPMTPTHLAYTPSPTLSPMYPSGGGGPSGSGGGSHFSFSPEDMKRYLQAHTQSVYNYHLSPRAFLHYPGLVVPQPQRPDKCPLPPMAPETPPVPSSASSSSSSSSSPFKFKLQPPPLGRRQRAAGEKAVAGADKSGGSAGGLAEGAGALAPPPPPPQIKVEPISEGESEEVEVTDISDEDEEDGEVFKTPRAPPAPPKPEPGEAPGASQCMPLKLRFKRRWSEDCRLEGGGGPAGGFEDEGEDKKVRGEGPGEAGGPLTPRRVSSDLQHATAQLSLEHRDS
The method, boiled down:
as §1

A further test has as its target T7, ETV3L (Homo sapiens, UniProt Q6ZN32 1-361).
T7 sequence: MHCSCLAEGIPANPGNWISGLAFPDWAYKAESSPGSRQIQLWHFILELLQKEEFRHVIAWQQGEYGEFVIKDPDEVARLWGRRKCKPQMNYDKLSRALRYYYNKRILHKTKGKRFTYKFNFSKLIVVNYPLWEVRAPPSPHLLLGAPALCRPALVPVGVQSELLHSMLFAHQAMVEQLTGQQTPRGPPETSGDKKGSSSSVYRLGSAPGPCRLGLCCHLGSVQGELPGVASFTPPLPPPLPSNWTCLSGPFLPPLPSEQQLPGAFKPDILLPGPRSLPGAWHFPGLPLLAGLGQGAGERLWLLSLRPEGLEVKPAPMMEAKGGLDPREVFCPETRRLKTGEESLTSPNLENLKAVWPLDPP
The essentials: as §1

In another test the target is T8, ETS2 (Homo sapiens, UniProt P15036 1-469).
T8 sequence: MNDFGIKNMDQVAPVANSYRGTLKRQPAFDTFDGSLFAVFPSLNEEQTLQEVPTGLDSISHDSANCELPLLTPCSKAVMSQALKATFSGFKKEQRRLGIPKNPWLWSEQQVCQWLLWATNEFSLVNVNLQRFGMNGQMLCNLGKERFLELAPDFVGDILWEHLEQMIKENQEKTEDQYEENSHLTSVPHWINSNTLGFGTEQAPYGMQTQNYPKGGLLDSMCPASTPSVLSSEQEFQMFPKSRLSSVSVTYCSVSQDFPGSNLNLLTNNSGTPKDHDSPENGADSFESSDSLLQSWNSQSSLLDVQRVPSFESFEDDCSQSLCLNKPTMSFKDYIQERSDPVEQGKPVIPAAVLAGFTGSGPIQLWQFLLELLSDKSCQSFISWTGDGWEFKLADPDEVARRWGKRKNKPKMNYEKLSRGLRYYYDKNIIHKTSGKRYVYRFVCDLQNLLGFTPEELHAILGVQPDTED
The essentials: as §1

Chain of ELF1 (P32519 whole entry): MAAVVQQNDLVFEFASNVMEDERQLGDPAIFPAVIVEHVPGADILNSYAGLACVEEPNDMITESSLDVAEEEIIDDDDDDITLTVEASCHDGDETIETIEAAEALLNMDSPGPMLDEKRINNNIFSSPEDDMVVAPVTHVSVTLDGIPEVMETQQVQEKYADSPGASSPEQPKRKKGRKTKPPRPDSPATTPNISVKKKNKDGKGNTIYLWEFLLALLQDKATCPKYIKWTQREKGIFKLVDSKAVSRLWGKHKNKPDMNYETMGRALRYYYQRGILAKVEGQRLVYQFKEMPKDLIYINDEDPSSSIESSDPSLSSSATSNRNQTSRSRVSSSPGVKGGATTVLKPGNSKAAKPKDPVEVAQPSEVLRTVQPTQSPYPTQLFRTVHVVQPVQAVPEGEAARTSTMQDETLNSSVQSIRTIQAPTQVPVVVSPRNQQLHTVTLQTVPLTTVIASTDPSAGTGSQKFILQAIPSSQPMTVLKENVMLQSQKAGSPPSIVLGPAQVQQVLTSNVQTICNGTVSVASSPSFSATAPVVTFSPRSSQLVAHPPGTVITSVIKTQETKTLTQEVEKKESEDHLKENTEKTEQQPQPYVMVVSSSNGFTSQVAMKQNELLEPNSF
Chain of ELF4 (Q99607 whole entry): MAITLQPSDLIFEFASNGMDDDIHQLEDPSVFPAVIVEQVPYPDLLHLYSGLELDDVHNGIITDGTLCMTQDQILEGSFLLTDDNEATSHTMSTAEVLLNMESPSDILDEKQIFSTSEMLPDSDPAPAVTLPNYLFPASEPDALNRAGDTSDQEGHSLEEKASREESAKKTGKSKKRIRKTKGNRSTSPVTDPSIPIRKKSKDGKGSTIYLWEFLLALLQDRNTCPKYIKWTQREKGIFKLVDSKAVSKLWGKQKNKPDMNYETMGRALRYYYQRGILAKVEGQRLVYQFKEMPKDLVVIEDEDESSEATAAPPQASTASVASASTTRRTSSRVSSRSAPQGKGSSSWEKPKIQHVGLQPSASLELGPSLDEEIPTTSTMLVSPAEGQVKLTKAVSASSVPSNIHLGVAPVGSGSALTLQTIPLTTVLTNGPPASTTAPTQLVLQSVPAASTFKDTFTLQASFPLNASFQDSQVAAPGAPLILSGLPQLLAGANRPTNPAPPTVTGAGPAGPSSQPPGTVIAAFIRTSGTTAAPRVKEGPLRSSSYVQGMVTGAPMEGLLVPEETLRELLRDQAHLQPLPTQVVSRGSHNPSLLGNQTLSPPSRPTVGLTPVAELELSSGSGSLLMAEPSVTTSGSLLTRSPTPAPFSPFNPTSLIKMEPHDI
Chain of ETV1 (P50549 whole entry): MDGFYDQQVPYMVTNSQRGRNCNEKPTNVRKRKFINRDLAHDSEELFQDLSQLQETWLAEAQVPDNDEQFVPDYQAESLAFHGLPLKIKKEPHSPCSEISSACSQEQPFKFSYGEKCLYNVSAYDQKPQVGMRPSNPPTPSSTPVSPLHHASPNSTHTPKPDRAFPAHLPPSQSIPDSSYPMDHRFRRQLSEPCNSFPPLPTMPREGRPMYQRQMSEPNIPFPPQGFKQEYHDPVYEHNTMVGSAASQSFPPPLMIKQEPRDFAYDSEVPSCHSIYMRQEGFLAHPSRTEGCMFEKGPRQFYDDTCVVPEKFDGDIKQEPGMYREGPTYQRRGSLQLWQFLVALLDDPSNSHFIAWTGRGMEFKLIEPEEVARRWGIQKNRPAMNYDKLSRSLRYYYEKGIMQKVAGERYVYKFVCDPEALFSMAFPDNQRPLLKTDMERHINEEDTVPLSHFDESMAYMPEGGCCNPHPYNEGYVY
Chain of SPIB (Q01892 whole entry): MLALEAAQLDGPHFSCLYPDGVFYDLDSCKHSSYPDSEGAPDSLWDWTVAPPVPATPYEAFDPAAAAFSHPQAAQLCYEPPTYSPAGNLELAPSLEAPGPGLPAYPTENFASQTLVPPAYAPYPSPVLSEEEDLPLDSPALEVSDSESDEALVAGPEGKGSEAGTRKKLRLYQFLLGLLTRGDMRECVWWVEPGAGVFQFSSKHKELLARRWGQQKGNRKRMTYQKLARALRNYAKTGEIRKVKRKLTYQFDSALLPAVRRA
Chain of ETV5 (P41161 whole entry): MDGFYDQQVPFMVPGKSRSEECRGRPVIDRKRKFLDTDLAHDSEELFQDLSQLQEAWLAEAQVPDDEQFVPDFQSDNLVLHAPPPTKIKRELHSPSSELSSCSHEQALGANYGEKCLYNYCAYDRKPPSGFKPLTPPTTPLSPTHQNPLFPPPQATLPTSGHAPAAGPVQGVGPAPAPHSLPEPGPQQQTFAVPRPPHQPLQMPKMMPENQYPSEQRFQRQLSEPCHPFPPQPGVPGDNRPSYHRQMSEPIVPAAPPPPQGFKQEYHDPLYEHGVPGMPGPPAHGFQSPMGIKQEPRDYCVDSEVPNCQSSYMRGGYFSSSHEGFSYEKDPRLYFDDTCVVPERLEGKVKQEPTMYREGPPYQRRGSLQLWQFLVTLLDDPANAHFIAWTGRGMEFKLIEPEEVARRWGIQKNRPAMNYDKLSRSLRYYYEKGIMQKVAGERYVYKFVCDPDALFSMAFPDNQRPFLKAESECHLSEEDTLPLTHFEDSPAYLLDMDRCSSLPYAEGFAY

Take GCCTGA: the binding signal with ELK1 is 1.13 fold enrichment (6-mer frequency, TF over GST control); with GABPA, 1.11 fold enrichment (6-mer frequency, TF over GST control); with ELF1, 1.04 fold enrichment (6-mer frequency, TF over GST control); in the test with SPI1 it was 1.05 fold enrichment (6-mer frequency, TF over GST control); in the test with SPIB, 1.09 fold enrichment (6-mer frequency, TF over GST control); with FEV it was 1.1 fold enrichment (6-mer frequency, TF over GST control). In addition, the binding signal with ETV5 is 1.09 fold enrichment (6-mer frequency, TF over GST control); with ELF4, 1.06 fold enrichment (6-mer frequency, TF over GST control); in the test with ELK4 it was 1.07 fold enrichment (6-mer frequency, TF over GST control); with ETV2 it was 1.03 fold enrichment (6-mer frequency, TF over GST control); with ETV1, 1.05 fold enrichment (6-mer frequency, TF over GST control); with ERF it was 1.07 fold enrichment (6-mer frequency, TF over GST control). The binding signal in the test with ETV3L is 1.12 fold enrichment (6-mer frequency, TF over GST control); in the test with ETS2 it was 1.02 fold enrichment (6-mer frequency, TF over GST control).
